Experimental data from PubChem BioAssay.
The source made the active and inactive calls.

Tests used:
[1] = A549 cell viability effects, profiling panel, calcein-AM fluorescence, 48 h, basal (AID 1162); conditions: higher = more signal
[2] = adipocyte viability effects, profiling panel, cell-based, 3T3-L1 adipocytes, calcein-AM fluorescence, 48 h, basal (AID 1163); conditions: 3T3-L1 adipocytes viability, higher = more signal
[3] = HepG2 cell viability effects, profiling panel, calcein-AM fluorescence, 48 h, basal (AID 1164); conditions: higher = more signal
[4] = MM1S cell viability effects, profiling panel, calcein-AM fluorescence, 48 h, basal (AID 1165); conditions: higher = more signal;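 further: viability of MM1S multiple myeloma cells under basal unstimulated conditions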
[5] = basal RPMI8226 viability, no added stimulus, profiling panel, cell-based, calcein-AM fluorescence, 48 h, PK04 Diversity Set (AID 1166); conditions: RPMI8226 myeloma viability, higher = more signal;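 further: cells grown under basal conditions without added stimulus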
[6] = basal HepG2 mitochondrial membrane potential changes, profiling panel, cell-based, JC-1 fluorescence, 24 h, 100 nL compound (AID 1167); conditions: higher = more signal
[7] = basal 3T3-L1 adipocyte mitochondrial potential changes, profiling panel, cell-based, JC-1 fluorescence, 3T3-L1 adipocytes, 24 h, 100 nL compound (AID 1168); conditions: JC-1 mitochondrial fluorescence, higher = more signal, called active from +8 up or from −8 down
[8] = basal RPMI8226 mitochondrial membrane potential changes, profiling panel, cell-based, JC-1 fluorescence, 24 h, 100 nL compound (AID 1169); conditions: RPMI8226 myeloma, JC-1 mitochondrial potential fluorescence, higher = more signal
[9] = basal MM1S mitochondrial membrane potential changes, profiling panel, cell-based, JC-1 fluorescence, 24 h, 100 nL compound (AID 1170); conditions: higher = more signal
[10] = A549 lung cancer cell viability effects, profiling panel, resazurin fluorescence, 24 h, PK04 Diversity Set (AID 1171); conditions: higher = more signal, called active from +8 up or from −8 down
Further: test concentration not given here.

Row | SMILES | z-score [1] | z-score [2] | z-score [3] | z-score [4] | z-score [5] | z-score [6] | z-score [7] | z-score [8] | z-score [9] | z-score [10]
1 | CN(C)C(=O)[C@]1(Cc2ccccc2)N=C(c2ccc(OCCCO)cc2)O[C@@H]1c1ccccc1CN=[N+]=[N-] | 0.233 | 0.412 | -0.0312 | -0.726 | -1.65 | 0.501 | 0.0148 (inactive) | -1.23 | -0.507 | 0.553 (inactive)
2 | C=CCOC(=O)[C@@H]1[C@H]2C(=O)O[C@H](c3ccccc3)[C@H](c3ccccc3)N2[C@H](c2ccc(OCCOC(=O)[C@H]3C[C@H]4C(=O)N[C@@H](CCCCN(C)C)C(=O)N4[C@H]3c3ccc(O)cc3)cc2)[C@@]12C(=O)Nc1ccc(I)cc12 | -0.191 | -0.357 | 0.278 | -0.644 | -1.11 | 0.309 | 1.33 (inactive) | -0.35 | -0.933 | 0.923 (inactive)
3 | COC(=O)[C@@]1(Cc2ccc(OC)cc2)[C@H]2c3cc(C(=O)N4CCCC4)n(Cc4ccc(Cl)c(C(F)(F)F)c4)c3C[C@H]2CN1C(=O)c1ccccc1 | -0.305 | 0.134 | 0.931 | -0.963 | -0.741 | 2.07 | 0.15 (inactive) | -0.671 | -1.63 | -0.134 (inactive)
4 | COCCn1c(C(=O)N(C)C)cc2c1C[C@H]1CN(C(=O)c3ccccc3)[C@@](Cc3ccc(OC)cc3)(C(=O)OC)[C@@H]21 | -0.615 | -0.61 | 0.33 | -0.479 | -0.843 | 0.564 | -0.722 (inactive) | 0.0961 | -1.52 | -0.437 (inactive)
5 | NCCCCCCNC(=O)[C@@H]1C[C@@H]2C(=O)N3CCC[C@H]3C(=O)N2[C@@H]1c1cccc(OCCO)c1 | 0.108 | 1.18 | -0.12 | 0.597 | 0.313 | 0.127 | 0.391 (inactive) | -0.675 | 0.468 | 0.999 (inactive)
6 | C[N+](C)(C)CCCC[C@@H]1NC(=O)[C@@H]2C[C@H](C(=O)NCc3ccc(F)cc3)[C@H](c3ccc(O)cc3)N2C1=O | 0.993 | -0.335 | 0.698 | 0.481 | -0.114 | 1.62 | -0.41 (inactive) | -0.0248 | -0.524 | -0.0894 (inactive)
7 | CN(C)CCCCNC(=O)[C@H]1C[C@H]2C(=O)N3CCC[C@H]3C(=O)N2[C@H]1c1cccc(OCCO)c1 | -0.893 | -0.0471 | -0.458 | 0.123 | 0.291 | -1.05 | 0.119 (inactive) | 0.712 | 0.0655 | 0.677 (inactive)
